By inhibition is commonly meant the relative decrease from the control value, in per cent.

The target in experiment [1] is Serine/threonine-protein kinase pim-2 (Homo sapiens) (UniProt Q9P1W9). Particulars: at 1 µM.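 Also: each value is a mean of the inhibition measurements against the kinase.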
Experiment [2] has as its target Serine/threonine-protein kinase pim-3 (Homo sapiens) (UniProt Q86V86). Conditions: at 0.1 µM.
For experiment [3] the target is unchanged. Conditions: at 1 µM.
Experiment [4] concerns the target T1, MAP kinase-activated protein kinase 5 (Homo sapiens) (UniProt Q8IW41).
T1 sequence (whole entry): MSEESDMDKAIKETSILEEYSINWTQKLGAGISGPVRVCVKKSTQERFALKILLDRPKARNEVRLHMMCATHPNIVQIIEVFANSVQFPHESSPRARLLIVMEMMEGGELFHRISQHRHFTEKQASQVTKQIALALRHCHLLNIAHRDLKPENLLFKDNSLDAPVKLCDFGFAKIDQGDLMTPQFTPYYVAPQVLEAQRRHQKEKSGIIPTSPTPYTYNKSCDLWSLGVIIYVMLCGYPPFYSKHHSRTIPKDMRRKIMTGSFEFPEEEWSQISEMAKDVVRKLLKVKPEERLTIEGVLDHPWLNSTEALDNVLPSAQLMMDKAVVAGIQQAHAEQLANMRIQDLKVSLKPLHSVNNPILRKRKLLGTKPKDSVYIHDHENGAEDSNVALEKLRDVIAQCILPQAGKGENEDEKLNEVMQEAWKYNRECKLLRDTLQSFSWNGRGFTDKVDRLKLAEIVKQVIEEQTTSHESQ
Conditions: at 0.1 µM.

The target in experiment [5] is T1, MAP kinase-activated protein kinase 5 (Homo sapiens). Particulars: at 1 µM.
Experiment [6] deals with Serine/threonine-protein kinase SIK1 (Homo sapiens) (UniProt P57059). Particulars: at 0.1 µM.
Chain of Serine/threonine-protein kinase SIK1 (Homo sapiens) (P57059 whole entry): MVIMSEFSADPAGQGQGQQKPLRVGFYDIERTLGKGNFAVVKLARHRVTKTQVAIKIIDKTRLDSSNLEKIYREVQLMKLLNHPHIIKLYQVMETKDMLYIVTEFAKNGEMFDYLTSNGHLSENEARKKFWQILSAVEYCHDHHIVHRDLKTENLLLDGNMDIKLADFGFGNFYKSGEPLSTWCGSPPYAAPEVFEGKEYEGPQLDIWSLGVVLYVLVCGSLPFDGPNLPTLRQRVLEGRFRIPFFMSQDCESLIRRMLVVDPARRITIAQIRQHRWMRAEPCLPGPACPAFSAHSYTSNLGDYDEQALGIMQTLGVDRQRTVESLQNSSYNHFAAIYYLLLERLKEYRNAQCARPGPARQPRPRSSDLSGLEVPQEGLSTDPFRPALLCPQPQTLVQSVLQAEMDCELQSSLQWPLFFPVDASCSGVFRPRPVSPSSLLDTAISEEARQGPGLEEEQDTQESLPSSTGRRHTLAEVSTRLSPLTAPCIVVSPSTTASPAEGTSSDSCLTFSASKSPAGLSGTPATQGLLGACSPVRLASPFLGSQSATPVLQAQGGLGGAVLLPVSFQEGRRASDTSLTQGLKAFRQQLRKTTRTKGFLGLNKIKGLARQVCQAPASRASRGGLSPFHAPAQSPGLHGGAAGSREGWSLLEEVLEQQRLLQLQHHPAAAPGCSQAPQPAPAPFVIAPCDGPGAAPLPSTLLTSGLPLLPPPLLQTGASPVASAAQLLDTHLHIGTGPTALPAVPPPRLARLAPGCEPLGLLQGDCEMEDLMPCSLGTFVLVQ
Experiment [7] has the same target. Conditions: at 1 µM.
Experiment [8] concerns the target Serine/threonine-protein kinase SIK2 (Homo sapiens) (UniProt Q9H0K1). Particulars: at 0.1 µM.
Experiment [9] shares this target. Particulars: at 1 µM.
Experiment [10] concerns the target T2, Serine/threonine-protein kinase TBK1 (Homo sapiens) (UniProt Q9UHD2).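 Also: values are the mean TBK1 inhibition, taken from the GSK PKIS screening data.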
T2 sequence (whole entry): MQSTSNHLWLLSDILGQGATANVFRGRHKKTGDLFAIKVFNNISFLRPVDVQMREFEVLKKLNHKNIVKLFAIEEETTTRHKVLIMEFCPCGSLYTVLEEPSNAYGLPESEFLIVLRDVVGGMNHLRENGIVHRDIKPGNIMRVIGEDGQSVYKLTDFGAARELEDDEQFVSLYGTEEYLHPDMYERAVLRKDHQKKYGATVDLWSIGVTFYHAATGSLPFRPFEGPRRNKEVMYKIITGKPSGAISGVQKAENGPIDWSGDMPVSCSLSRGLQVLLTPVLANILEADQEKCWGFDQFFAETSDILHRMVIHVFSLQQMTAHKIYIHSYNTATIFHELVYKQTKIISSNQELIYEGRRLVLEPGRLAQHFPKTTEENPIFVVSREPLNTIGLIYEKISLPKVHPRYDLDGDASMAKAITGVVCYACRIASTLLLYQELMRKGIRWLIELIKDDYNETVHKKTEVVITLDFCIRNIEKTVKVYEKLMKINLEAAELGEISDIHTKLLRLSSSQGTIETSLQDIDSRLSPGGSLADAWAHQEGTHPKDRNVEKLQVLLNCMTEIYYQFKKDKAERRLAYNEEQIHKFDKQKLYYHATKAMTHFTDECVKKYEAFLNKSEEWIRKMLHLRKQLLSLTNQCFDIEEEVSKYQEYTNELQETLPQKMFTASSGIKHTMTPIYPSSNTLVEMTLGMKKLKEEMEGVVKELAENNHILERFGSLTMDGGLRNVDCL
Conditions: at 0.1 µM.

Values joined by “and” are separate entries in the source; they are usually repeats but may differ in a detail not shown here. Equal values may be shown once.

Chain of Serine/threonine-protein kinase SIK2 (Homo sapiens) (Q9H0K1 whole entry, looked up): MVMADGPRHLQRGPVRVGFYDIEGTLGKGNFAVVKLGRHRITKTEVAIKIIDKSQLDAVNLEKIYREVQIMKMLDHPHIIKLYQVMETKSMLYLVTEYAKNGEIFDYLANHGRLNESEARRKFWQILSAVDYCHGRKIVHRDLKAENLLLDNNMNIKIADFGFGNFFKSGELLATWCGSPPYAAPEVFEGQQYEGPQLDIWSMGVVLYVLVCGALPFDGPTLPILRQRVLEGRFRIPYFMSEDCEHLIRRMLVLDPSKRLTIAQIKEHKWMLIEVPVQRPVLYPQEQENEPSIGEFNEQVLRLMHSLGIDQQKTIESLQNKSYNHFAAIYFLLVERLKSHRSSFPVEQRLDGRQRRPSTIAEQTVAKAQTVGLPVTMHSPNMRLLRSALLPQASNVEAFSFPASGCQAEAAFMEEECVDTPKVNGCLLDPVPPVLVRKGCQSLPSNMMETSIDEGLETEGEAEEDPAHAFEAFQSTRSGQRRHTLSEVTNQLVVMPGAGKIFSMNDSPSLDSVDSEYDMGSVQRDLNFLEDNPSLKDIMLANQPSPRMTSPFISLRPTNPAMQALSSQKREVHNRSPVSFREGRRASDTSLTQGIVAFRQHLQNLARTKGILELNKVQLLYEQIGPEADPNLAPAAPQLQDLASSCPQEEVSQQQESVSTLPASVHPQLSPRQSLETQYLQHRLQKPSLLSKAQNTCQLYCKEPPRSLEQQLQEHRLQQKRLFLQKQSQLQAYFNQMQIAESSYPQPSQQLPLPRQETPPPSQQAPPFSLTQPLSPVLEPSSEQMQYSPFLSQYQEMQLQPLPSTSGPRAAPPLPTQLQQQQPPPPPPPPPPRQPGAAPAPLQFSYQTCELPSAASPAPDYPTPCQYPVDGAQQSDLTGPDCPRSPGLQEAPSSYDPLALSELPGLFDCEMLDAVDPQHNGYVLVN
Chain of Serine/threonine-protein kinase pim-2 (Homo sapiens) (Q9P1W9 whole entry, looked up): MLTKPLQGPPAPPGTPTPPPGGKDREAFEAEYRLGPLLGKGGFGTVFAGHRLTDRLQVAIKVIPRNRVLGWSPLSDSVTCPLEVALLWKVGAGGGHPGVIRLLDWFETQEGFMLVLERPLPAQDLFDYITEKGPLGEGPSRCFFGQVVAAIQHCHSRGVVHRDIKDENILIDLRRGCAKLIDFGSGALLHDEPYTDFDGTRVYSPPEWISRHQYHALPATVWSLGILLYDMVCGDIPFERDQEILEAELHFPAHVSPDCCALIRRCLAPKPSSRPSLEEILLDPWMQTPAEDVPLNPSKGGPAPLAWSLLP

For the compound `COc1cccc(-n2ncc3c(N/N=C/c4ccc(C(=O)NCCN(C)C)cc4)ncnc32)c1`, the inhibition is 0.88% in experiment [1]; 0.5% in experiment [2]; 3.82% in experiment [3]; 0.76% in [4]; 0.52% in experiment [5]; 18.3% in experiment [6]. Moreover, the inhibition in experiment [7] was determined as 61.2%; in experiment [8] it was 34.6%; in experiment [9] it was 76%; in experiment [10], 2.76%.
Consider `CC(C)c1ccc(-c2cc(-c3c[nH]nc3-c3ccccn3)ccn2)cc1`, for which the inhibition in experiment [1] is -0.1%; in experiment [2], 0.23%; in [3] it was -0.66%; in experiment [4], 0.04%; in experiment [5] it was -0.19%; in [6], 0.32%. Also, the inhibition was 0.87% in experiment [7], -2.6% in experiment [8], -1.02% in experiment [9] and 0.97% in experiment [10].
In the case of `Cc1cc(O)cc(C)c1/C=C/c1cncc(C(=O)OC(C)(C)C)c1`, the inhibition is 1.55% in experiment [1]; -1.42% in experiment [2]; 2.22% in experiment [3]; 0.68% in [4]; 1.6% in [5]; 18.8% in experiment [6]. Besides, the inhibition in [7] was determined as 71.9%; in experiment [8], 10.5%; in [9], 12.3%; in experiment [10] it was 2.04%.
Turning to `CN1CCN(Cc2ccc(-c3cc4ncnc(Nc5ccc(OCc6cccc(F)c6)c(Cl)c5)c4s3)o2)CC1`, the inhibition was 0.42% and 1.37% in experiment [1]; -0.99% and -1.6% in experiment [2]; 0.95% and 2.39% in experiment [3]; 0.79% and 1.52% in experiment [4]; 0.84% and 3.86% in [5]; 4.03% and 8.14% in [6]. Moreover, the inhibition in experiment [7] was 12.8% and 15.9%; in experiment [8], 2.15% and 4.89%; in experiment [9], 1.94% and 9.4%; in [10] it was 1.51% and 5%.
For the compound `CC1=C(C(=O)Nc2ccc3[nH]nc(C)c3c2)C(c2ccc(C(F)(F)F)cc2)CC(=O)N1` (stereo not given), the inhibition in experiment [1] is 0.55%; in experiment [2], 0.17%; in [3], -2.32%; in experiment [4], 0.34%; in experiment [5], -0.66%; in experiment [6], 0.72%. Also, the inhibition is 1.39% in experiment [7], 4.07% in experiment [8], 0.64% in [9] and -1.52% in [10].
For `CCS(=O)(=O)c1ccc(OC)c(Nc2ncc(-c3cccc(C(C)=O)c3)o2)c1`, the inhibition in [1] is -0.01%; in experiment [2], 0.38%; in [3] it was 4.79%; in experiment [4], 1.84%; in [5], 2%; in experiment [6] it was 6.02%. For the same compound, the inhibition in experiment [7] turned out to be 15.1%; in experiment [8], 3.14%; in experiment [9], 14%; in [10], 0.54%.
On to `Nc1nccc(-c2c(-c3ccc(F)cc3)ncn2C2CCNCC2)n1`, for which the inhibition in experiment [1] was 1.8% and 0.96%; in experiment [2], 0.82% and 0.07%; in experiment [3] it was 11% and 0.53%; in experiment [4], -1.67% and 0.07%; in [5] it was -1.48% and 0.35%; in [6], -9% and 6.76%. Besides, the inhibition in experiment [7] is -2.37% and 5.84%; in experiment [8], -0.69% and 8.02%; in [9], 37.4% and 47.1%; in [10], -1.45% and -0.58%.
Turning to `NS(=O)(=O)c1ccc(N/N=C2\C(=O)Nc3ccc(C(=O)NCc4ccncc4)cc32)cc1`, the inhibition in [1] is 4.93%; in experiment [2], 1.9%; in experiment [3] it was 8.56%; in experiment [4] it was 1.84%; in [5], 6.01%; in experiment [6], 3.99%. Also, the inhibition in experiment [7] came to 19.8%; in [8], 6.03%; in experiment [9], 17.1%; in experiment [10], 3.83%.
With `Nc1nonc1-c1nc2cnccc2n1C1CC1`, the inhibition is 11.3% and 9.18% in experiment [1]; 3.94% and 4.22% in experiment [2]; 30.6% and 32.5% in [3]; 0.67% and 1.06% in [4]; -0.55% and 4.15% in [5]; 6.64% and 2.66% in experiment [6]. For the same compound, the inhibition in experiment [7] was 8.35% and 5.12%; in [8], 0.75% and 5.71%; in [9], 5.93% and 2.36%; in [10], 7.96% and 1.98%.
Consider `CNC(=O)c1sc(-n2cnc3cc(OC)c(OC)cc32)cc1OCc1ccccc1C(F)(F)F`, for which the inhibition is 0.56% in experiment [1]; -0.77% in experiment [2]; -0.33% in [3]; 1.17% in [4]; 1.03% in [5]; 5.73% in experiment [6]. The inhibition was 11.3% in [7], 7.24% in experiment [8], 8.75% in experiment [9] and 1.68% in [10].
In the case of `Fc1cccc(COc2ccc(Nc3ncncc3C#Cc3ccccc3)cc2Cl)c1`, the inhibition in [1] was 1.48%; in experiment [2], -0.8%; in [3], 3.6%; in [4], 2.08%; in experiment [5] it was 4.3%; in experiment [6] it was 3.74%. The inhibition in experiment [7] stood at 5.31%; in [8], 9.03%; in experiment [9], 6.72%; in [10], 5.15%.
For the compound `NS(=O)(=O)c1ccc(N/N=C2\C(=O)Nc3cccc(CCc4ccncc4)c32)cc1`, the inhibition worked out at 0.64% in experiment [1]; 0.22% in [2]; 0.75% in experiment [3]; 0.36% in experiment [4]; 0.28% in experiment [5]; 1.17% in [6]. In addition, the inhibition is 2.64% in experiment [7], 2.91% in [8], -0.94% in experiment [9] and 1.99% in experiment [10].
On to `Cc1c2ccc(N(C)c3ccnc(Nc4cccc(S(N)(=O)=O)c4)n3)cc2nn1C`, for which the inhibition in experiment [1] was -3.16%; in [2], -1.16%; in [3], -2.47%; in experiment [4], 1.9%; in [5], 1.08%; in experiment [6], 4.24%. Also, the inhibition in experiment [7] amounted to 27.6%; in [8], 3.64%; in [9] it was 9.51%; in [10], 4.99%.
On to `NC(=O)c1ccc2c(-c3ccnc(NCCCO)n3)c(-c3ccc(F)cc3)nn2c1`, for which the inhibition in experiment [1] was 1.11%; in experiment [2], -0.5%; in experiment [3], -0.27%; in [4] it was 1.47%; in experiment [5] it was 1.16%; in experiment [6] it was 3.64%. Besides, the inhibition in [7] amounted to 16%; in experiment [8], 9.22%; in [9], 40.4%; in experiment [10], 4.13%.
With `c1ccc(-c2n[nH]cc2-c2ccnc(-c3ccc(OCCn4ccnc4)cc3)c2)nc1`, the inhibition in experiment [1] was 0.26%; in experiment [2] it was 0.51%; in experiment [3] it was 0.09%; in experiment [4] it was 0.48%; in experiment [5], 1.25%; in experiment [6], 1.64%. The inhibition in [7] was 6.26%; in experiment [8], 0.8%; in experiment [9], 10%; in [10], 0.6%.

The record behind these values is ChEMBL document CHEMBL1961873, “Compounds: GSK PKIS; Assays: Nanosyn kinase panel” (2012).
